GLS inhibitor: glutaminase GLS (human) inhibition | O94925 | GLS enzymatic activity, qHTS titration | Potency, µM (titrated, usually from 45.5 µM), inactives show at the highest dose activity change, negative = inhibition, hits mostly inhibitors | actives 0.21% (n = 410,000) | AID 624170; note: potency is the fitted concentration of half-maximal effect; % is set by controls: 0 for no effect and ±100 for the full control effect
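Human kidney-isoform GLS in 45 mM KH2PO4 pH 8.2, 0.02% Tween-20, with compound, started with 1mM L-Glutamine (added stock). Glutamate oxidase/HRP/Amplex red coupled fluorescence read at start and after 30 min at RT.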
Pin1 inh: inhibitors of human Pin1 | Q13526 | Pin1 FP peptide displacement, HiFluor488, 10 min | Potency, µM (titrated, usually from 115 µM), for the others: at the highest dose activity, negative = inhibition, actives largely listed as inhibitors | actives 0.009% (n = 390,000); active = well fitted inhibition curve with a large enough effect in the polarisation, with a control signal flat, not every such curve was filed as active; inconclusive = small, poorly fitted or top-dose-only effect, or effect the other way, or a change in a side signal; inactive = no such curve, though single readings can be large or run the other way; the % refers to the polarisation; note: potency is the fitted concentration of half-maximal effect; % is set by controls: 0 for no effect and ±100 for the full control effect
mIDH1 inhibitor: blocks human mutant IDH1 R132H enzyme; Potency, µM (top dose mostly 76.6 µM), for inactives: top-dose activity change, negative = inhibition, hits mostly inhibitors; IDH1-R132H enzyme, NADPH consumption, diaphorase/resazurin fluorescence; AID 602179; actives 0.093% (n = 390,000); note: potency is the fitted concentration of half-maximal effect; % is set by controls: 0 for no effect and ±100 for the full control effect; nearly all actives have a fitted effect of over 65% in size
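IDH1-R132H (0.5 ug/mL) preincubated 30 min with compound, then NADPH (0.016 mM) and alpha-KG (2 mM) added; 80 min at RT, pH 7.5. Remaining NADPH coupled via diaphorase/resazurin to fluorescence (540/590 nm); concentration-response curves normalized to no-enzyme control.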
Tb PGK inh: inhibitors of T. brucei phosphoglycerate kinase; P07378; PGK/GAPDH coupled, Kinase-Glo luminescence, 60 min; Potency, µM (series often up to 57.5 µM), without a hit: at the highest dose activity change, negative = inhibition, usual class: inhibitors; actives 0.043% (n = 380,000); AID 602233; note: potency is the fitted concentration of half-maximal effect; % is set by controls: 0 for no effect and ±100 for the full control effect; nearly all actives have a fitted effect of over 60% in size
Target sequence (P07378 whole entry, looked up): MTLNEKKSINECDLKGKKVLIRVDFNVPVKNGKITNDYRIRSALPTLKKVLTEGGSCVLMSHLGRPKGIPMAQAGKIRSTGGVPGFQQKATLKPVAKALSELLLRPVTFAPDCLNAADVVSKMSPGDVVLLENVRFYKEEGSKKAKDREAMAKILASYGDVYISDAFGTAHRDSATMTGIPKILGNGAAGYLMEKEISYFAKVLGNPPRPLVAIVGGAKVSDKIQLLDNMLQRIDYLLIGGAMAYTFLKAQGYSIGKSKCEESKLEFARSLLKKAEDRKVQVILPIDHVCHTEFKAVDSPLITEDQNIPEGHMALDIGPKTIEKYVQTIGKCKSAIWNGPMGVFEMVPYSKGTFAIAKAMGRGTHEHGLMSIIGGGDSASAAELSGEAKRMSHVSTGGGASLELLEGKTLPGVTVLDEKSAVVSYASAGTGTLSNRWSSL
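Recombinant glycosomal PGK reaction used 1,3-bisphosphoglycerate generated in-well by GAPDH (100nM final) in 100mM TEA pH 7.6, 5mM MgCl2, 0.01% Tween-20. After 60 minutes at room temperature, ATP was read by Kinase-Glo Plus luminescence end-point.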
Resorufin autofl: interferes with resorufin fluorescence in IDH1 counter-screen; inhibition of signal, % at 51.2 µM; AID 623980; shares compounds with mIDH1 inhibitor; 750 tested, under 10 active; Resorufin detection reagent fluorescence interference, cell-free;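 note: 0% = wells with normal resorufin and full inhibition = wells lacking resorufin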
WT IDH1 inh: selectivity of mutant IDH1 inhibitors: human wild-type IDH1; WT IDH1 enzyme, NADPH diaphorase/resazurin fluorescence; actives 9% (n = 750); shares compounds with mIDH1 inhibitor; Potency, µM (series often up to 115 µM), for inactives: top-dose activity change, negative = inhibition, most hits filed as inhibitors;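 note: potency is the fitted concentration of half-maximal effect; 0% = full WT IDH1 enzyme control and full inhibition = no enzyme wells; nearly all actives have a fitted effect of over 55% in size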
mIDH1 confirm: confirmation of human mutant IDH1 inhibitors | shares compounds with mIDH1 inhibitor | IDH1 R132H enzyme, NADPH diaphorase/resazurin fluorescence | Potency, µM (highest dose often 76.6 µM), for the others: at the top dose activity change, negative = inhibition, most hits filed as inhibitors | actives 83% (n = 750); note: potency is the fitted concentration of half-maximal effect; nearly all actives have a fitted effect of over 50% in size
* marks the source's active call; other numbers are inactive results; i = inactive; u = inconclusive; x = no result given. In the library only some 0.33% were active in any assay of this set; here they are far more common. Unless noted, calls come from the whole dose curve; as a rule, active = well fitted curve in the direction sought with a large enough effect; inconclusive = small, poorly fitted or top-dose-only effect, or another doubt; inactive = no such curve, though single readings can be large; an effect the other way counts as inactive or inconclusive.

SMILES	GLS inhibitor	Pin1 inh	mIDH1 inhibitor	Tb PGK inh	Resorufin autofl	WT IDH1 inh	mIDH1 confirm
O=S1(=O)N=C(Oc2ccccc2F)c2ccccc21	x	-0.4%	x	x	x	x	x
CCCCC(C(=O)NC1CCCC1)N(C(=O)c1snc(C(N)=O)c1N)c1ccc(C)cc1 (stereo not given)	-21.2%	6.7%	u	-0.7%	-4.3	-0.4%	u
COc1ccccc1N(C(=O)c1snc(C(N)=O)c1N)C(C(=O)NC1CCCCC1)c1cccc(OC)c1OC (stereo not given)	6.0%	0.3%	u	-10.6%	3.0	-1.2%	u
C=CCOc1ccc(Br)cc1/C=C1/SC(=Nc2ccc(C(=O)O)cc2)NC1=O	-13.7%	59.8%	52.1µM*	u	9.2	70.8µM*	28.2µM*
CCOC(=O)c1ccc(N2C(=O)c3n[nH]c(-c4cccs4)c3C2c2ccc(O)c(OC)c2)cc1 (stereo not given)	-9.0%	17.2%	u	-0.2%	4.5	0.4%	14.1µM*
COc1ccc(C(c2c(C)[nH][nH]c2=O)c2c(C)[nH][nH]c2=O)cc1Br	19.7%	-1.8%	-3.7%	-0.5%	x	x	x
CCOC(=O)N1CCC2(CC1)C(C#N)=C(N)Oc1n[nH]c(CSc3ccc(C)cc3)c12	26.6%	0.6%	u	-8.2%	3.9	-0.1%	28.2µM*
Cc1ccc(SCc2[nH]nc3c2C2(CCSCC2)C(C#N)=C(N)O3)cc1	28.6%	2.1%	-18.6%	-6.1%	x	x	x
c1ccc(N(c2ccccc2)c2nc(-n3ccnc3)nc(-n3ccnc3)n2)cc1	14.1%	-5.7%	u	i	1.5	-3.1%	25.1µM*
Cc1ccc(C(C(=O)NC2CCCCC2)N(Cc2ccco2)C(=O)Cc2c[nH]c3ccccc23)o1 (stereo not given)	4.0%	21.3%	u	-0.4%	4.0	4.9%	10µM*
O=C(NC1CCCCC1)C(c1ccccc1)N(C(=O)Cc1ccsc1)c1ccccc1 (stereo not given)	-0.8%	0.2%	u	-5.5%	-4.9	-0.9%	0.631µM*
O=C(CSc1nc2nc(-c3cccs3)cc(C(F)(F)F)c2c(=O)[nH]1)Nc1ccc(F)c(F)c1	0.0%	u	u	-15.5%	5.6	u	44.7µM*
COc1cc(/C=N/NC(=O)CC2C(=O)NN=C2C)ccc1O (stereo not given)	20.9%	-2.1%	-2.2%	-4.3%	x	x	x
Cc1cccc(Nc2nc(C#N)nc(NC3CCCC3)n2)c1	x	7.7%	x	x	x	x	x
Cc1ccc(C2=Nc3ccc(Br)cc3C(c3ccncc3)=NN2)cc1	8.4%	-3.2%	14.7µM*	-3.2%	8.5	4.1%	22.4µM*
Cc1cccc(NC(=O)COc2ccc(/C=C\c3[nH]c(=O)[nH]c(=O)c3[N+](=O)[O-])cc2)c1	0.1%	u	52.1µM*	u	11.3	u	31.6µM*
c1ccc(-c2csc(NNC3=NCCCCC3)n2)cc1	44.6%	2.5%	-24.8%	i	x	x	x
O=C(NC1CCCC1)C(c1ccc(F)cc1)N(C(=O)Cc1cccs1)c1ccc2c(c1)OCCO2 (stereo not given)	-3.8%	2.7%	10.4µM*	2.2%	6.2	-8.5%	6.31µM*
N#Cc1nc(NC2CCCC2)c2ncn(-c3cc(F)cc(F)c3)c2n1	x	1.9%	x	x	x	x	x
Cc1ccc(C(C(=O)NC2CCCCC2)N(C(=O)Cc2c[nH]c3ccccc23)c2ccccc2C)o1 (stereo not given)	1.6%	0.1%	u	-0.2%	2.4	9.0%	7.08µM*

Screening results deposited in PubChem BioAssay by National Center for Advancing Translational Sciences (NCATS).
